# TDP1 cell noCPT: qHTS for Inhibitors of human tyrosyl-DNA phosphodiesterase 1 (TDP1): qHTS in cells in absence of CPT. DT40 Tdp1-/- hTDP1 cells, no CPT, ATP luminescence, 48 h. Potency, µM (series often up to 46.2 µM), for inactives: at the highest dose activity change, negative = growth inhibition, usual class: inhibitors. hit rate 15% among 420,000. AID 686978, 2013; note: potency is the fitted concentration of half-maximal effect; nearly all actives have a fitted effect of over 55% in size
#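 Growth kinetics read by CellTiter-Glo luminescence after ≥48 hr at 37 °C. Cells: DT40 Tdp1-/- stably carrying human TDP1, 400 per well, compound exposure in the absence of CPT (DMSO vehicle).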
# DT40 TDP1 CPT: qHTS for Inhibitors of human tyrosyl-DNA phosphodiesterase 1 (TDP1): qHTS in cells in presence of CPT; hit rate 12% among 420,000; chicken DT40 Tdp1-/-;hTDP1 cells + 20 nM CPT, ATP luminescence, 48 h; AID 686979, 2013; Potency, µM (highest dose often 46.2 µM), for inactives: at the top dose activity change, negative = growth inhibition, most hits filed as inhibitors; note: potency is the fitted concentration of half-maximal effect; nearly all actives have a fitted effect of over 55% in size
#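 Chicken DT40 Tdp1-/- cells complemented with human TDP1, 400 cells/well, exposed to compounds plus 20 nM camptothecin for at least 48 h at 37 C; viability read as ATP content by CellTiter-Glo luminescence.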
# IL1B secr inh: qHTS for Inhibitors of Inflammasome Signaling: IL-1-beta AlphaLISA Primary Screen. THP-1 LPS/ATP IL-1B secretion, AlphaLISA, 16 h; active compounds read low. activity change, % at 57.5 µM. hit rate 4.7% among 360,000; in the data active = activity change below about -50%; inconclusive = mostly about -30% to -49%
#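 Secreted IL-1B measured by AlphaLISA bead assay after 16 h compound exposure of THP-1 cells; compounds (final up to 57.5 uM) added 1 h before LPS (250 ng/mL) and ATP (1.25 mM) stimulation; lower signal means less secretion.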
# HT1080-NT tox: qHTS for induction of synthetic lethality in tumor cells producing 2HG: qHTS for the HT-1080-NT fibrosarcoma cell line; HT-1080-NT fibrosarcoma viability, CellTiter-Glo ATP luminescence, 48 h; Potency, µM (doses to about 46.1 µM), for the others: top-dose activity, negative = less viability, usual class: cytotoxic; hit rate 1.6% among 360,000;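 note: NT is the 2HG producing partner of a matched IDH1 knockdown line; potency is the fitted concentration of half-maximal effect; 0% = DMSO-treated cells and -100% = media-only wells without cells; nearly all actives have a fitted effect of over 55% in size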
#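 HT-1080-NT fibrosarcoma cells (2HG-overproducing), 750 cells/well in RPMI with 5% FBS, dosed after 2 h and incubated 48 h at 37C. CellTiter-Glo luminescence normalized to DMSO and no-cell wells; concentration-response curves fitted and classed.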
# HT1080 IDH1KD tx: qHTS for induction of synthetic lethality in tumor cells producing 2HG: qHTS for the HT-1080-IDH1KD cell line. Potency, µM (highest dose often 46.1 µM), without a hit: at the highest dose activity, negative = toxicity, usual class: cytotoxic. HT-1080 IDH1 knockdown viability, ATP luminescence, 48 h. hit rate 2% among 360,000;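 note: potency is the fitted concentration of half-maximal effect; 0% = DMSO wells and -100% = cell-free medium wells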
#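 Using the IDH1-knockdown HT-1080 line run in the same batch and compound series as the NT line, viability after 48 h at 37 °C was determined by CellTiter-Glo luminescence and expressed as % activity.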
# Numbers without * were called inactive; ? = inconclusive; · = no result shown; ! = not confirmed by another sample; [ ] = another dose, or the depositor's remark. In the library only some 19% were active in any assay of this set; here they are far more common. Unless noted, calls come from the whole dose curve; as a rule, active = well fitted curve in the direction sought with a large enough effect; inconclusive = small, poorly fitted or top-dose-only effect, or another doubt; inactive = no such curve, though single readings can be large; an effect the other way counts as inactive or inconclusive. Unless noted, % is set by controls: 0 for no effect and ±100 for the full control effect.
SMILES,TDP1 cell noCPT,DT40 TDP1 CPT,IL1B secr inh,HT1080-NT tox,HT1080 IDH1KD tx
Cc1ccc(C)c(N2CN(CCC3=CCCCC3)CNC2=S)c1,20.6µM*,?,?,26.8%,4.4%
CC(C)(C)OC(=O)[C@H](Cc1ccccc1)NC(=O)c1nc[nH]c1C(=O)NCc1ccccc1,-29.6%,?,-29.1,2.6%,3.6%
O=C(c1ccc(CNS(=O)(=O)c2ccc(Br)cc2)cc1)N1CCCC1,?,-28.5%,18.0,-1.1%,-0.7%
CCCCCCCCN1C(=O)[C@H](CC(=O)NCCC(C)C)C[C@@]2(C(=O)OCC)CCCC=C12,11.6µM*,13µM*,?,?,?
CCN(CC(=O)NCc1ccc(Cl)cc1)C(=O)COc1cccc(C(F)(F)F)c1,?,?,-11.5,6.5%,-1.9%
O=C(CCCN1C(=O)/C(=C/c2cccc(Br)c2)SC1=S)NCCCN1CCOCC1,?,25.9µM*,-96.4*,?,?
Oc1ccc(/C=N/NC(=S)Nc2cccnc2)cc1,?,-34.8%,-24.8,19.7%,0.5%
C#CCNC(=O)C[C@@H]1C[C@@]2(C(=O)OC)CCCCC=C2N(Cc2ccc(Cl)cc2Cl)C1=O,18.4µM*,?,-19.3,-17.8%,-25.6%
O=C(c1ccc(C(F)(F)F)cc1)N1CCN(c2ccc(N3CCOCC3)nn2)CC1,?,-20.4%,14.8,-0.4%,-3.5%
COc1cccc(-c2cnc(C(O)c3cccc(C)c3C)[nH]2)c1 (stereo not given),-17.9%,-15.9%,20.4,-0.3%,0.6%
CCOC(=O)[C@H]1[C@H]2COc3ccccc3[C@@H]2N2C(=O)c3ccc(Cl)cc3NC(=O)[C@@]12C,?,?,-67.5*,?,-6.0%
CC(C)c1ccc(/C=N/NC(=O)c2cccc(Cl)c2)cc1,5.8µM*,10.3µM*,-14.5,23.1µM*,20.6µM*
CCN1C(=O)c2ccccc2Sc2ccc(C(=O)NCCCN(CC(C)C)CC(C)C)cc21,16.4µM*,14.6µM*,-64.5*,-9.3%,8.9%
Cc1nc(C(F)(F)F)ccc1C(=O)N1CCC1(C)C(=O)NS(=O)(=O)c1cccc(Cl)c1 (stereo not given),-2.2%,-10.8%,13.2,15.5%,?
Nc1cc(-c2ccc(Br)cc2)nn1S(=O)(=O)c1ccccc1,-6.6%,-6.3%,10.0,-14.1%,-4.0%
CCOc1ccc(NS(=O)(=O)c2ccc(-c3cc(C)no3)s2)cc1,18.4µM*,?,·,·,·
CCOC(=O)c1sc(=NC(=O)c2ccco2)n(C)c1C,-14.7%,6.3%,55.8,-4.3%,-5.5%
CCC(C)NC(=O)c1cccc(C)c1 (stereo not given),1.4%,4.0%,3.3,20.2%,-4.0%
COc1ccccc1Cc1c(-c2ccc(Cl)cc2)nc2ccc(Br)cn12,?,20.6µM*,3.2,-11.3%,-10.9%
COc1cc(C2c3c(-c4cc(C)ccc4O)n[nH]c3C(=O)N2CCCO)ccc1OCCC(C)C (stereo not given),29.1µM*,?,·,·,·
CCOc1cccc(/C=N/NC(=O)c2cc(C3CC3)[nH]n2)c1O,23.1µM*,?,93.9,?,-28.0%
Cc1ccccc1N/N=C1\CCCNC1=O,-7.8%,-20.6%,-53.8*,-3.9%,2.2%
CCOC(=O)N1CCN(C(=O)Cn2nc(C)n3nc(-c4ccc(CC)cc4)cc3c2=O)CC1,20.6µM*,16.4µM*,12.5,-0.9%,-1.9%
O=C1c2cccc3c([N+](=O)[O-])ccc(c23)C(=O)N1O,2.31µM*,2.06µM*,-2.0,?,?
Nc1c(-c2cccs2)nc2ccccn12,?,-1.6%,6.1,?,0.9%
Cc1cc(-n2c(SCC(=O)NCCC3=CCCCC3)nc3n[nH]c(C)c3c2=N)ccc1Cl,8.2µM*,16.4µM*,13.6,18.4µM*,?

# Source: PubChem
